The nature of assay [1]: qHTS profiling for inhibitors of Plasmodium falciparum (3D7) proliferation (AID 743322; call rule not given here;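 note: infected erythrocytes exposed to compound for 72 h before lysis; 100% = DMSO vehicle wells and 0% = 0.29 µM artemisinin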). The following applies: P. falciparum 3D7 proliferation; at 28.7 µM (top of the series) unless noted. In a few lines:
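Erythrocytes infected with P. falciparum (0.3% parasitemia, 2.5% hematocrit) incubated with compounds 72 h at 37 C, 5% CO2. Lysis with saponin/Triton buffer containing SYBR Green I, overnight at room temperature in the dark; DNA fluorescence (485/535 nm) normalised to 0.29 uM artemisinin and DMSO.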
On the technique in general: Quantitative high-throughput screening tests each substance at several concentrations.

A short description of assay [2]: qHTS profiling for inhibitors of Plasmodium falciparum (DD2) proliferation (AID 743323; call rule not given here). To be noted: lower = more inhibition; at 28.7 µM (top of the series) unless noted. Put shortly:
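P. falciparum Dd2-infected erythrocytes (0.3% parasitemia, 2.5% hematocrit) exposed 72 h at 37 C, 5% CO2. Lysis with SYBR Green, overnight at room temperature, fluorescence 485/535 nm; normalized to 0.29 uM artemisinin and DMSO.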

For assay [3], the target named is Tyrosine-protein kinase Yes (Homo sapiens) (UniProt P07947). Description: qHTS for small molecule inhibitors of Yes1 kinase: Primary Screen (AID 686947).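 Note: plate controls were DMSO with enzyme for no effect and no-enzyme DMSO wells for full effect; nearly all actives have a fitted effect of over 60% in size.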 Put shortly: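 Yes1 (4 nM) preincubated 20 min with compound, then 60 min room-temperature reaction with 0.1 mM ATP and 0.3 mg/mL poly(E4Y) in pH 7.5 Tris, 10 mM MgCl2. ADP measured by ADP-Glo luminescence, normalised to enzyme/no-enzyme controls.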

Assay [4] is described as follows: qHTS for small molecule inhibitors of Yes1 kinase: Counter Assay (AID 686950).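 Note: no kinase present so only ADP-Glo detection of a fixed ADP amount is tested; luminescence from ADP-Glo reporting ADP in a fixed ATP and ADP mixture; 0% = DMSO wells with ATP plus ADP and -100% = ATP-only wells without ADP.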 Put shortly:
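Luminescence read-out from ADP-Glo quantifies a fixed ADP amount (0.02 mM ADP with 0.08 mM ATP) after 60 min at room temperature; signal is normalized between DMSO wells with ATP/ADP and with 0.1 mM ATP alone.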

Assay [5] is described as follows: qHTS Assay for Identifying Gametocytocidal Compounds (AID 743244).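 For max response: % is set by controls: 0 for no effect and ±100 for the full control effect; actives lower the fluorescent signal which means gametocytes are killed.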 Note: potency is the fitted concentration of half-maximal effect. To be noted: P. falciparum 3D7 stage III-V gametocytes, alamarBlue, 72 h; max response: stronger effect = lower value. Put shortly: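 Using 20,000 stage III–V 3D7 gametocytes per well, compounds were incubated 72 h under 37 °C/5% CO2. Viability was then assessed by 24 h alamarBlue reduction, measured fluorometrically at 525/598 nm.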

Assay [6] addresses Arylsulfatase A (Homo sapiens) (UniProt P15289). Description: qHTS screen for enhancers of Arylsulfatase A (ASA1): LOPAC Validation Assay (AID 720538). The following applies: ASA enzyme activity, LOPAC qHTS enhancer assay; at 57.5 µM (top of the series). In a few lines:
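Cell-based enhancement test: residual ASA activity in SV40-transformed I179S patient fibroblasts is measured by pNCS turnover (0.5mM final, 14h, room temperature) following 48h compound incubation; higher fluorescence indicates activation.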

Assay [7] in a line: qHTS for compounds that reverse cellular toxicity of Amyloid beta (A-beta) peptide in yeast: LOPAC Validation Assay (AID 720559).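 Note: plate controls were DMSO for no effect and equimolar ferric chloride plus clioquinol rescue for full effect.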 In a few lines:
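Here, A-beta-toxic yeast grow with test compounds at 30 C for 48 hr before optical density at 600 nm is recorded; data are normalized against DMSO and the FeCl3-clioquinol control.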

The nature of assay [8]: qHTS for Activators of Parkin Expression: LOPAC Validation Assay (NLuc Reporter) (AID 720572;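 note: 0% = DMSO and 100% = positive control compound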). In a few lines:
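Parkin promoter-driven FLuc/NLuc neuronal reporter cells; 24 h plating, 7-pt dose response, 24 h at 37 C/5% CO2; FLuc then NanoLuc reagent, 10 min each, luminescence; DMSO/positive control normalized.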

A short description of assay [9]: qHTS for Activators of Parkin Expression: LOPAC Validation Assay (FLuc Reporter) (AID 720573;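 note: 0% = DMSO and 100% = positive control compounds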). In a few lines:
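Readout is FLuc luminescence from neuronal reporter cells (Parkin promoter, FLuc plus NLuc) after 24 h compound exposure in dose response. Values normalized to neutral DMSO and positive-control compounds.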

Assay [10] deals with T1, Hexokinase-4 (Homo sapiens) + Glucokinase regulatory protein (Homo sapiens) (UniProt P35557+Q14397). Description: qHTS assay for inhibitors of recombinant human GCK-GKRP interaction: Diaphorase-coupled assay (AID 743205). In a few lines: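 Signal derives from resorufin generated by diaphorase, linked to GCK turnover of glucose (5 mM) and ATP (0.4 mM). Enzyme complex was added after a 20-minute compound preincubation and monitored for 30 minutes.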

Assay [11] deals with T1, Hexokinase-4 (Homo sapiens) + Glucokinase regulatory protein (Homo sapiens). The experiment in a line: qHTS assay for inhibitors of recombinant human GCK-GKRP interaction: ADP-Glo assay (AID 743206).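 Note: plate controls were DMSO plus enzyme for no effect and no enzyme for full effect.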 In a few lines:
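GST-GCK and FLAG-GKRP (15 nM each in the dispensed mix, with 2 uM S6P) react with 0.4 mM ATP and 5 mM glucose (final) in Hepes pH 7.6 for 60 min at room temperature. ADP is measured by ADP-Glo luminescence.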

Assay [12] shares this target. The experiment in a line: qHTS assay for inhibitors of recombinant human GCK-GKRP interaction: HTRF assay (AID 743207).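 Note: 0% = DMSO with GCK present and -100% = DMSO wells lacking GCK.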 Put shortly: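 Titration screening format: recombinant GST-GCK and FLAG-GKRP at 5 nM, S6P at 2 uM, labelled anti-tag antibodies, 60 min at RT, dual-wavelength HTRF readout.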

25 compounds from PubChem BioAssay (NCATS) can be followed below.

SMILES strings stand for the structures. Results filed as inconclusive are left out. Active and inactive are the calls of the source. Unless noted, calls come from the whole dose curve; as a rule, active = well fitted curve in the direction sought with a large enough effect; inconclusive = small, poorly fitted or top-dose-only effect, or another doubt; inactive = no such curve, though single readings can be large; an effect the other way counts as inactive or inconclusive.

T1 sequence (P35557 whole entry, looked up): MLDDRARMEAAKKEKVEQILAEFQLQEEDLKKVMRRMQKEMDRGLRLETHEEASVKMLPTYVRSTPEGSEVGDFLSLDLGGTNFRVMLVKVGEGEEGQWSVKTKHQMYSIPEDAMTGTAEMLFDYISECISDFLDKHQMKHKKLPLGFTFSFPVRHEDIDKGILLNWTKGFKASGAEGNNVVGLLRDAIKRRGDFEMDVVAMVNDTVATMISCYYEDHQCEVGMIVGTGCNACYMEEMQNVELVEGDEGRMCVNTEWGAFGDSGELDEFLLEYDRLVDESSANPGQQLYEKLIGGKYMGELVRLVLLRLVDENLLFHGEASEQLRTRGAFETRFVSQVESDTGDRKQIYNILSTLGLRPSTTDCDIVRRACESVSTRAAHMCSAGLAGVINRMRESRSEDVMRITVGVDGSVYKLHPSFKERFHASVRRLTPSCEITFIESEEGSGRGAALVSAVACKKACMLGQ
T1 sequence (Q14397 whole entry, looked up): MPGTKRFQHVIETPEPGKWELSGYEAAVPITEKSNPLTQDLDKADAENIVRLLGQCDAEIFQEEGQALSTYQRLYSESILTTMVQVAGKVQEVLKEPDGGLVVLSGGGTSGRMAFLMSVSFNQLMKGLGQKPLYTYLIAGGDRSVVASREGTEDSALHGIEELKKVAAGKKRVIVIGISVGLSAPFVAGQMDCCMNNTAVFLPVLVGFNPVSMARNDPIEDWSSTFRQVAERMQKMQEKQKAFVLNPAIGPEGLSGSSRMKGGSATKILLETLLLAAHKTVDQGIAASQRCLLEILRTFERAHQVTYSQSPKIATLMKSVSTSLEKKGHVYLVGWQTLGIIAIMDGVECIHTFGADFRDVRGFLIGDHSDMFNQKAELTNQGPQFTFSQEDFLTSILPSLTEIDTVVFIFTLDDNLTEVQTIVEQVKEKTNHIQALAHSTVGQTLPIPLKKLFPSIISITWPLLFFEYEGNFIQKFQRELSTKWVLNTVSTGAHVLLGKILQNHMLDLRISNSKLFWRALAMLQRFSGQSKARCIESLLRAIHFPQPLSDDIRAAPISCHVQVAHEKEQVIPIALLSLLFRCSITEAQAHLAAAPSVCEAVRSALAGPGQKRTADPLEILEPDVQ
Chain of Tyrosine-protein kinase Yes (Homo sapiens) (P07947 whole entry, looked up): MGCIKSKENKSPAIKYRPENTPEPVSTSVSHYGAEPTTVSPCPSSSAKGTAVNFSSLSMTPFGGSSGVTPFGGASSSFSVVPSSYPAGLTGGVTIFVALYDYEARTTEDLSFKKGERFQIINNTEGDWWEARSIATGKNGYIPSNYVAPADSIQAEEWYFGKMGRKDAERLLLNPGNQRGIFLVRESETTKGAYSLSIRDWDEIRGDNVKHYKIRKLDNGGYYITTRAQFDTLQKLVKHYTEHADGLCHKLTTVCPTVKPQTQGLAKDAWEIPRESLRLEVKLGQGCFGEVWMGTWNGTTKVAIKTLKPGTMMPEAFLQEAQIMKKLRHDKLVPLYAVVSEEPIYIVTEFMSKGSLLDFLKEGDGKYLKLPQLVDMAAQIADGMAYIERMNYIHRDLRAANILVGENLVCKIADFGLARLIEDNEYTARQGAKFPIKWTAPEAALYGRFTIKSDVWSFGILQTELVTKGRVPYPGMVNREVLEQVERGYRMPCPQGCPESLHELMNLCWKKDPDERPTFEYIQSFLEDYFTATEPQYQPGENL
Chain of Arylsulfatase A (Homo sapiens) (P15289 whole entry, looked up): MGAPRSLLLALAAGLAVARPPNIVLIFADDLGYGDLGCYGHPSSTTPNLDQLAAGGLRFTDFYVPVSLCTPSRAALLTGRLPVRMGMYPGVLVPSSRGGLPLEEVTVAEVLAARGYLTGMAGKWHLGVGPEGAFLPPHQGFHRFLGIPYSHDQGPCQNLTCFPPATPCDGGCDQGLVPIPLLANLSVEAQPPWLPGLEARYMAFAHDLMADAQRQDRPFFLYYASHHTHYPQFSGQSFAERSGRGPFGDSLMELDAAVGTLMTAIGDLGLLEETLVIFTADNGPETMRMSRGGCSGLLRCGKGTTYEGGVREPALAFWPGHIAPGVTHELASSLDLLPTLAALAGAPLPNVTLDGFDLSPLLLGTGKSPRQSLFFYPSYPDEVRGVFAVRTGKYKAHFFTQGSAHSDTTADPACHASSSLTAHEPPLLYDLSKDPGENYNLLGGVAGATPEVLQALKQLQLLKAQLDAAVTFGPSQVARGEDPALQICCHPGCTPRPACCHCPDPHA

As for `O=C1NC(=O)C(c2cnc3ccccn23)=C1c1cn2c3c(cccc13)CN(C(=O)N1CCOCC1)CC2`, the remaining parasite growth % (stronger effect = lower value) in assay [1] came out at 49.3%. Also, the activity, percent of control in [2] is 63.3%.

Consider `Cc1nn(Cc2ccccc2Cl)c(C)c1CN(C)CC(O)COc1ccc(Cl)cc1` (stereo not drawn), for which the Potency result in assay [3] was “inactive”. Besides, the compound was classed as inactive in assay [4]. In assay [1], the remaining parasite growth % (stronger effect = lower value) is 29.8%. Also, the activity, percent of control in assay [2] turned out to be 18.1%.

For `NCC1CCC(C(=O)O)CC1` (stereo not drawn), the max response in [5] is -0.776% (inactive).

With `O=C(O)c1nc(=O)[nH]c(=O)[nH]1`, in [5], the max response was 15.4% (inactive).

Consider `NS(=O)(=O)c1cc(Cl)c(Cl)c(S(N)(=O)=O)c1`, for which the max response in assay [5] was -4.73% (inactive).

Turning to `O=C1CN2Cc3c(ccc(Cl)c3Cl)N=C2N1`, the remaining parasite growth % (stronger effect = lower value) in assay [1] is 87%. For the same compound, the activity, percent of control in assay [2] was found to be 93.4%.

Take `CCN(CC)CCCCNc1nc2cc(Cl)c(Cl)cc2nc1-c1ccc(-c2cccs2)s1`: the result in assay [4] was inactive. In addition, in assay [1], the remaining parasite growth % (stronger effect = lower value) worked out at 0.96%. The activity, percent of control in [2] amounted to 1.46%.

Regarding `Clc1ccc(COC(Cn2ccnc2)c2ccc(Cl)cc2Cl)c(Cl)c1` (stereo not drawn), in assay [5], the Potency is 4480 nM (active). The remaining parasite growth % (stronger effect = lower value) in [1] is -0.257%. Further, in [2], the activity, percent of control was -0.374%.

As for `CN(C)CCN(Cc1ccc(Cl)cc1)c1ccccn1`, in [5], the max response is 18.2% (inactive).

Take `Cc1cc2c(cc1C1(c3ccc(C(=O)O)cn3)CC1)C(C)(C)CCC2(C)C`: the outcome in [4] was inactive. Moreover, in assay [5], the max response is 8.43% (inactive). Further, the remaining parasite growth % (stronger effect = lower value) in assay [1] came out at 101%. Also, the activity, percent of control in [2] was 97.2%.

Take `O=C(O)Cc1cccc(OCCCN(Cc2cccc(C(F)(F)F)c2Cl)CC(c2ccccc2)c2ccccc2)c1`: in [4], the compound was called inactive. Further, in assay [5], the max response is 0.38% (inactive). Further, in [1], the remaining parasite growth % (stronger effect = lower value) was 36.2%. Besides, in assay [2], the activity, percent of control was 34.1%.

For `CC(C)C[C@@H](C(=O)N[C@H](C(=O)OC1CCCC1)c1ccccc1)[C@H](O)C(=O)NO`, the Potency entry in assay [3] is “inactive”. In addition, the outcome in [4] was inactive. In assay [1], the remaining parasite growth % (stronger effect = lower value) was determined as 3.5%. Besides, the activity, percent of control in assay [2] worked out at 9.3%.

On to `CC(=O)NCCC(=O)N[C@@H](CCC(N)=O)C(=O)N[C@@H](CO)C(=O)N[C@@H](CCC(N)=O)C(=O)N[C@@H](CCC(N)=O)C(=O)N[C@H](C(=O)N[C@@H](Cc1ccccc1)C(=O)N[C@]1(C)CCCCCCC=CCCC[C@@](C)(C(=O)N[C@@H](CCC(N)=O)C(=O)N[C@@H](CC(N)=O)C(N)=O)NC(=O)[C@H](CC(C)C)NC(=O)[C@H](CC(C)C)NC(=O)[C@@H](CCCNC(=N)N)NC(=O)[C@H](Cc2c[nH]c3ccccc23)NC(=O)[C@H](CC(C)C)NC(=O)[C@H](CC(N)=O)NC1=O)[C@H](C)O`, for which, in [4], the call was inactive. Besides, in assay [1], the remaining parasite growth % (stronger effect = lower value) turned out to be 38.2%. Also, the activity, percent of control in assay [2] was 68.3%.

`CC[C@H](C)C(=O)O[C@H]1C[C@H](O)C=C2C=C[C@H](C)[C@H](CC[C@@H](O)C[C@@H](O)CC(=O)O)[C@H]21`: the max response in assay [5] is -1.33% (inactive).

Turning to `CO[C@@H]1C(N(C)C(=O)c2ccccc2)C[C@H]2O[C@]1(C)n1c3ccccc3c3c4c(c5c6ccccc6n2c5c31)C(=O)NC4=O` (stereo partly drawn), the remaining parasite growth % (stronger effect = lower value) in [1] worked out at 110%. The activity, percent of control in assay [2] is 103%.

Regarding `C[C@H]1O[C@@H](n2cc(F)c(=O)[nH]c2=O)[C@H](O)[C@H]1O`, the outcome in [6] is “inactive; inhibitor; fitted 8.4921 uM”. Moreover, the call in assay [7], in [8], in assay [9], in assay [10], in assay [11] and in assay [12] was inactive. Also, the max response in assay [5] is 6.51% (inactive).

For the compound `CS(=O)(=O)c1ccc(C2=C(c3ccccc3)C(=O)OC2)cc1`, the max response in assay [5] is 3.44% (inactive).

Consider `COc1ccnc(CS(=O)c2nc3ccc(OC(F)F)cc3[nH]2)c1OC` (stereo not drawn), for which the max response in assay [5] is 7.9% (inactive).

Turning to `CO[C@H]1O[C@@H]2O[C@@]3(C)CC[C@@H]4[C@@H](C)CC[C@@H]([C@H]1C)[C@@]24OO3`, the Potency in assay [5] was 11.8 nM (active).

Regarding `CC(C)CNc1ccnc(NCc2csc(-c3ccccc3)n2)n1`, the remaining parasite growth % (stronger effect = lower value) in assay [1] came to 3.03%. In addition, the activity, percent of control in assay [2] is 6.76%.

In the case of `N#CC(c1ccc(Cl)cc1)c1c(Cl)cc(-n2ncc(=O)[nH]c2=O)cc1Cl` (stereo not drawn), in assay [5], the max response is -5.57% (inactive).

`C=CCc1cccc(C=NNC(=O)CN2CCN(Cc3ccccc3)CC2)c1O`: the outcome in [7], in assay [8], in assay [9], in [10], in assay [11] and in [12] was inactive.

Regarding `CN1CCN2c3ncccc3Cc3ccccc3C2C1` (stereo not drawn), the max response in assay [5] is 6.21% (inactive).

For `COc1ccc2nc3cc(Cl)ccc3c(Nc3cc(CN4CCCC4)c(O)c(CN4CCCC4)c3)c2n1`, in assay [1], the remaining parasite growth % (stronger effect = lower value) is -1.29%. In addition, the activity, percent of control in assay [2] was -0.214%.

For `CCNC(=O)c1noc(-c2cc(C(C)C)c(O)cc2O)c1-c1ccc(CN2CCOCC2)cc1`, in assay [4], the call was inactive. The Potency in [5] is 46.9 nM (active). The remaining parasite growth % (stronger effect = lower value) in [1] amounted to 0.155%. Also, in assay [2], the activity, percent of control was found to be 0.689%.
